# Paper PMC4336329 (PLoS ONE, 2015)
# Among all 310,000 compounds or so, about 14,000 (4.5%) showed an effect of 50% or more. Effects have a minus sign here. Shown is part of a subset that was picked to be rich in strong results.
# Target: human ether-à-go-go-related gene (hERG) potassium channel (human, UniProt Q12809)
# Test: primary screen, population patch clamp on CHO cells stably expressing hERG; higher = less effect of the substance
# 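Note: peak tail current of the secondary pulse compared with the same well before compound.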
# human ether-à-go-go-related gene (hERG) potassium channel, sequence (Q12809 whole entry, looked up): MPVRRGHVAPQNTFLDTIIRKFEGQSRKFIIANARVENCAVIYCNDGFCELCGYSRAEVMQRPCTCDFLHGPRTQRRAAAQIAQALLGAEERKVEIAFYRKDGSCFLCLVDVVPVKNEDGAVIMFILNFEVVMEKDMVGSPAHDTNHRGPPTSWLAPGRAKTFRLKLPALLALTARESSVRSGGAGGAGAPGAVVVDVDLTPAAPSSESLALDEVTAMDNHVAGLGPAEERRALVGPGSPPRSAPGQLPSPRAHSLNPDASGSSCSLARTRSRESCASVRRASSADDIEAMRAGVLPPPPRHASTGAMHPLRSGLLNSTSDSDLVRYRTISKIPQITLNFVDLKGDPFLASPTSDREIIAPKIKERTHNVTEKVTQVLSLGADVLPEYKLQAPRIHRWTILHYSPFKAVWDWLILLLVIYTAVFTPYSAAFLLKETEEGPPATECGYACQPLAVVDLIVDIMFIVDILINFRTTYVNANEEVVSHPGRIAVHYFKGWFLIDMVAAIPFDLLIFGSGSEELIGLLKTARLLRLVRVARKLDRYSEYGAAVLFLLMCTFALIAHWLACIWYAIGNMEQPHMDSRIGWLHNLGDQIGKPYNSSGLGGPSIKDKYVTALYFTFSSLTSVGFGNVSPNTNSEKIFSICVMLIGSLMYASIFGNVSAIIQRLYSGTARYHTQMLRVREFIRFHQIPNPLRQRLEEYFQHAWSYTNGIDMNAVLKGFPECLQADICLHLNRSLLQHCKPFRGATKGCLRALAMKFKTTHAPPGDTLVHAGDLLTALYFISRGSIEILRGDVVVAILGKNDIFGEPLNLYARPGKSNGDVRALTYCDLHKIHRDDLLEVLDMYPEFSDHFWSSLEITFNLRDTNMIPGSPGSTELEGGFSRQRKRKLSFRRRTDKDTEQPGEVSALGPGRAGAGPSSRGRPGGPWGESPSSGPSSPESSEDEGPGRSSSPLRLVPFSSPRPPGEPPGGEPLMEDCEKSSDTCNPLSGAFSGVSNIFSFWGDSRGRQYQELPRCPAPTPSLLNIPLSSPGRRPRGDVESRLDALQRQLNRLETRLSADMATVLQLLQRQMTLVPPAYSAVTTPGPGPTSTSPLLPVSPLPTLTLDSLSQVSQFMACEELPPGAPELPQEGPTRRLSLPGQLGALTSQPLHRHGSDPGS
row,SMILES,"hERG current change (%, negative = inhibition) at 10uM [%]"
1,COc1ccc(N2CCN(C(=O)Cc3ccc(C)cc3)CC2)cc1,-6.07
2,CC1Cc2ccccc2N1C(=S)NC(=O)C1(C)CC1(Cl)Cl (stereo not shown),30.1
3,CCc1ccc(CNc2ccc3c(c2)ncn3C(C)(C)C)cc1,-36.1
4,O=C(CCNC(=O)c1ccco1)Nc1ccc(SC(F)F)cc1,-52.7
5,CCN(C(=O)COC(=O)Cc1c[nH]c2ccccc12)c1c(N)n(Cc2ccccc2)c(=O)[nH]c1=O,16.3
6,COCCCn1c(SCC(=O)Nc2ccc(C(C)=O)cc2)nc2ccccc2c1=O,-51.5
7,CC(=O)Nc1ccc(S(=O)(=O)NC(CC(=O)N2CCC3(CC2)OCCO3)C(C)C)cc1 (stereo not shown),18.9
8,Cc1c(C(=O)NCCCN2CCOCC2)sc2nc(-c3ccccc3)cn12,-48.5
9,COc1ccc(N=C2SC(CC(=O)Nc3ccccc3)C(=O)N2CCN2CCOCC2)cc1 (stereo not shown),-23.1
10,CC(C)CN(C(=O)COC(=O)c1ccc(-c2ccccc2)cc1)C1CCS(=O)(=O)C1 (stereo not shown),17.5
11,COc1ccc(OCC(=O)N2CCN(S(=O)(=O)c3ccccc3[N+](=O)[O-])CC2)cc1,-31.2
12,Cc1ccc(-c2csc(NC(=S)NC(=O)c3cc4ccccc4o3)n2)cc1,7.09
13,O=C(CSc1nc2c(c(=O)n1-c1ccc(F)cc1)SCC2)NCC1CCCO1 (stereo not shown),-2.45
14,COc1ccc(CCC(C)N2CCOCC2)cc1 (stereo not shown),2.71
15,CNc1ccc(C2(O)C(=O)c3ccccc3C2=O)cc1,-66.1
16,CC(C)c1cc(C(=O)O)n[nH]1,20.3
17,O=C(CN1C(=O)NC2(CCCCCC2)C1=O)N1CCC(Cc2ccccc2)CC1,-24.4
18,Cc1cccc(-c2nnc(SCC#N)n2C)c1,13.2
19,CC(C)(C)c1cc(C(=O)NNc2cccc(Cl)c2)n(Cc2ccccc2)n1,-4.28
20,O=C(CCC1CCCC1)NCc1cccs1,13.9
21,CCCCC(=O)N1CCN(c2nc3ccc(Br)cc3s2)CC1,-69.4
22,Cc1cc(Cl)c(S(=O)(=O)NCc2ccncc2)cc1OCC(N)=O,1.62
23,CSc1ccc(C(=O)C2CCCN(C(=O)c3ccc(C)nc3)C2)cc1 (stereo not shown),-22.4
24,COc1ccc(C(=O)C23CN4CN(CN(C4)C2)C3)cc1,4.01
25,FC(F)Oc1ccc(NC(=S)NCC2COc3ccccc3O2)cc1 (stereo not shown),-5.83

row,SMILES,"hERG current change (%, negative = inhibition) at 10uM [%]"
1,C=CCn1c(O)c(C(C)=NCCCN(C)C)c(=O)[nH]c1=O,5.49
2,O=C(c1cccc(S(=O)(=O)N2CCCCC2)c1)N1CCCCC1,5.7
3,Cc1cc(=O)nc2c3ccccc3n(CC(=O)Nc3ccccc3Br)n12,-7.45
4,O=C(C1CC(=O)N(c2ccc(F)cc2)C1)N1CCN(c2ccccc2)CC1 (stereo not shown),-58.3
5,O=C(Nc1nccs1)c1nc(-c2ccccc2)n(-c2ccccc2)n1,6.62
6,NC(=O)COc1ccc(C23CC4CC(CC(C4)C2)C3)cc1,7.2
7,COc1ccccc1N1CC(C(=O)NCCN2C(=O)S/C(=C\c3cccnc3)C2=O)CC1=O (stereo not shown),1.78
8,CC(=O)N1CCC(O)(c2cccc(C(F)(F)F)c2)CC1,12.7
9,Cc1cccc(C)c1NC(=O)CCS(=O)(=O)c1ccc(Br)cc1,31.2
10,O=C(CN1CCOCC1)N/N=C/c1ccc(-c2ccc(C(=O)O)cc2)o1,-12
11,Cc1ccc2nc(SCc3ccc([N+](=O)[O-])cc3)[nH]c2c1,-65.1
12,COc1ccc(S(=O)(=O)Nc2ccc3c(c2)n(C)c(=O)n3C)cc1C,2.39
13,CCN(CC)CCn1c2c(c(SCC(=O)Nc3ccc(C(C)C)cc3)nc1=O)CCC2,-56.9
14,Cc1ccc(N=C2NC(=O)C(CO)(CO)S2)cc1,16.1
15,O=C1N=C(N2CCCC2)S/C1=C\c1ccccc1,15.2
16,COc1ccc(OC)c(S(=O)(=O)N2CCC(C(=O)NCc3ccccc3)CC2)c1,-9.9
17,COc1ccc(CCNC(=O)C(=O)NCC2CCCN2S(=O)(=O)c2cccs2)cc1 (stereo not shown),-32.9
18,O=C(Nc1cccc(C(F)(F)F)c1)c1csc(-c2ccncc2)n1,-68.6
19,COc1ccc(S(=O)(=O)Nc2ccc(S(=O)(=O)Nc3nccs3)cc2)cc1,19.9
20,CCOCCCN(C(=O)c1snc(C(N)=O)c1N)C(C(=O)NC(C)(C)C)c1ccc(Cl)cc1 (stereo not shown),-33.1
21,CC(=O)N1CCN(c2ccc([N+](=O)[O-])c(NCC3CCCO3)c2)CC1 (stereo not shown),-18.3
22,OC(CNCCc1ccc(Cl)cc1)COCc1ccco1 (stereo not shown),-44.6
23,CCC(=O)c1ccc(OCC(O)CN2CCN(S(=O)(=O)N3CCCCC3)CC2)cc1 (stereo not shown),-55.1
24,CCCCCCCCOc1ccc(C(=O)O)cc1,13.3
